Laboratory results: PubChem BioAssay
A number with no mark means an inactive call. For some assays here: Results with a measured potency or affinity are listed apart. Calls of active or inactive are those of the source. Unless noted, the rule behind the calls is not given here.

Assays:
[1] = antimalarial activity against Dd2 strain (AID 2302;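 active = growth inhibition above 50% at the single 2 µM test dose, taken to imply half-maximal potency below 2 µM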;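 note: 0% = DMSO untreated growth and 100% = chloroquine plus artemisinin killed control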); details: P. falciparum Dd2 in RBCs, LDH growth readout, 72 h; at 2 µM; active compounds read high
[2] = human hepatoma cell viability loss – ATP luminescence, cytotoxicity control for P. falciparum antimalarial project, primary screen (AID 2303;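 active = inhibition above 50%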;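 note: 0% = DMSO wells and 100% = digitonin-killed cells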); details: HepG2 viability, 24-48 h, at 10 µM, active compounds read high
[3] = molecular target: L-lactate dehydrogenase (Plasmodium falciparum (isolate CDC / Honduras)) (UniProt Q27743); assay: PfLDH activity inhibition – cell lysate, 3D7 strain, counter-screen for P. falciparum growth inhibition project (AID 2304);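 note: 0% = vehicle and 100% = reference inhibitor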; details: P. falciparum 3D7 crude extract, LDH APAD/NBT absorbance; at 2 µM; active compounds read high
[4] = inhibition of 3D7 malaria parasite growth – strain 3D7 (AID 2306);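 note: 0% = DMSO wells and 100% = chloroquine plus artemisinin control wells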; details: P. falciparum 3D7 erythrocytic growth, LDH absorbance, 72 h; at 2 µM; active compounds read high
[5] = molecular target: Calcium-dependent protein kinase 1 (Plasmodium falciparum (isolate 3D7)) (UniProt P62344); assay: PfCDPK1 kinase inhibitors, biochemical, TCAMS library (AID 1159585; cut-off not given, nearly all actives have IC50 up to about 0.98 µM;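 note: inhibitors leave more ATP so luminescence rises with inhibition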); details: recombinant PfCDPK1, Kinase-Glo ATP depletion luminescence
[6] = molecular target: Plasmodium falciparum protein kinase 6 (PK6, PF3D7_1337100) (UniProt Q8IDW1); assay: PfPK6 kinase inhibitors, biochemical, TCAMS library (AID 1159586); details: recombinant PfPK6, Kinase-Glo ATP depletion luminescence
[7] = molecular target: Protein kinase 7 (PK7), Plasmodium falciparum 3D7 (PF3D7_0213400) (UniProt Q7YTF7); assay: inhibition of Plasmodium PK7 catalytic activity – biochemical, TCAMS antimalarial set, Kinase-Glo luminescence (AID 1159587); details: recombinant PfPK7, Kinase-Glo ATP depletion luminescence
[8] = molecular target: Calcium-dependent protein kinase 4 (Plasmodium falciparum (isolate 3D7)) (UniProt Q8IBS5); assay: PfCDPK4 kinase inhibitors, biochemical, TCAMS library (AID 1159588; cut-off not given, nearly all actives have IC50 up to about 0.91 µM); details: recombinant PfCDPK4, Kinase-Glo ATP depletion luminescence
Chain of Calcium-dependent protein kinase 4 (Plasmodium falciparum (isolate 3D7)) (Q8IBS5 whole entry, looked up): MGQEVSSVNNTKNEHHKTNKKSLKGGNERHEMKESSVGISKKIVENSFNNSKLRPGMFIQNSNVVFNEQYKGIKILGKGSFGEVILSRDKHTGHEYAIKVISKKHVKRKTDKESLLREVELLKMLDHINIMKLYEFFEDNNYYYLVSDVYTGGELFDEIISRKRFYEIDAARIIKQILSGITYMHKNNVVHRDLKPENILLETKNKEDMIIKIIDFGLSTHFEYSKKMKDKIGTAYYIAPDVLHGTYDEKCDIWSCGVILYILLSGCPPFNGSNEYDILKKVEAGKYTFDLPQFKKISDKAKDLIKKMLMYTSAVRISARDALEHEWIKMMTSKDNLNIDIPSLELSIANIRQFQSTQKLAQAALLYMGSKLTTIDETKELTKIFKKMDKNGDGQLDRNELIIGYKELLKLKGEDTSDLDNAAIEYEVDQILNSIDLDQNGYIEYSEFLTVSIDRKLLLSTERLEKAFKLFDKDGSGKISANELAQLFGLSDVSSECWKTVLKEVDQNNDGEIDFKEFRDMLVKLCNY

Chain of Plasmodium falciparum protein kinase 6 (PK6, PF3D7_1337100) (Q8IDW1 1-305): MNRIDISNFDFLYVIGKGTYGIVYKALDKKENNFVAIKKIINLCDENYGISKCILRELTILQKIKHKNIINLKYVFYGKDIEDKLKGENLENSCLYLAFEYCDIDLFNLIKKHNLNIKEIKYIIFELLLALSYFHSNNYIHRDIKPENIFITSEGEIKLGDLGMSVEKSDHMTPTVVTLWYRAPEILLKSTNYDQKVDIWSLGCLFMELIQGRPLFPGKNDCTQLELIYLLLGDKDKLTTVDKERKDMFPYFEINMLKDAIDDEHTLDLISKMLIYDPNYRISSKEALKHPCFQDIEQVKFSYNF
Chain of Calcium-dependent protein kinase 1 (Plasmodium falciparum (isolate 3D7)) (P62344 whole entry, looked up): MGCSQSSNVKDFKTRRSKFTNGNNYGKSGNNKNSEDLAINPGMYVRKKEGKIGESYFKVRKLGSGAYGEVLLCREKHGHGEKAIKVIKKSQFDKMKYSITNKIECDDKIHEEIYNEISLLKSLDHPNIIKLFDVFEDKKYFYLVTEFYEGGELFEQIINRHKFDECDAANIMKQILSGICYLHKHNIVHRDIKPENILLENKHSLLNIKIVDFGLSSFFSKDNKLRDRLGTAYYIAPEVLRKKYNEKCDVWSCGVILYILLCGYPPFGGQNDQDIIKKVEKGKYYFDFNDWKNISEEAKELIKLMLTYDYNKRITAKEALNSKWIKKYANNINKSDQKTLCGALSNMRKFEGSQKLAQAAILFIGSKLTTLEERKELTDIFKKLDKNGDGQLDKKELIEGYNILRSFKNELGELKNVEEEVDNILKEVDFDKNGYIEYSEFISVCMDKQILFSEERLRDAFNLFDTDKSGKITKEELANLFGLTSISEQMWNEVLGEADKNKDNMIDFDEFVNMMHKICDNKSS
Chain of L-lactate dehydrogenase (Plasmodium falciparum (isolate CDC / Honduras)) (Q27743 whole entry, looked up): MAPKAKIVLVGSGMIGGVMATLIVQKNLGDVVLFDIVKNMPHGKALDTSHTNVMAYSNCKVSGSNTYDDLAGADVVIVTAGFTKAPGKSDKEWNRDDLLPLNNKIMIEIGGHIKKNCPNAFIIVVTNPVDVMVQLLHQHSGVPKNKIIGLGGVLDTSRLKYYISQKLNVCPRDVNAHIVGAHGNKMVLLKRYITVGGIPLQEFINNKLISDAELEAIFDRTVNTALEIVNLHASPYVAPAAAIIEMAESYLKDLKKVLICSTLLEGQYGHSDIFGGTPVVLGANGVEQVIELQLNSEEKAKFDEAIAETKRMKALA
Chain of Protein kinase 7 (PK7), Plasmodium falciparum 3D7 (PF3D7_0213400) (Q7YTF7 1-343): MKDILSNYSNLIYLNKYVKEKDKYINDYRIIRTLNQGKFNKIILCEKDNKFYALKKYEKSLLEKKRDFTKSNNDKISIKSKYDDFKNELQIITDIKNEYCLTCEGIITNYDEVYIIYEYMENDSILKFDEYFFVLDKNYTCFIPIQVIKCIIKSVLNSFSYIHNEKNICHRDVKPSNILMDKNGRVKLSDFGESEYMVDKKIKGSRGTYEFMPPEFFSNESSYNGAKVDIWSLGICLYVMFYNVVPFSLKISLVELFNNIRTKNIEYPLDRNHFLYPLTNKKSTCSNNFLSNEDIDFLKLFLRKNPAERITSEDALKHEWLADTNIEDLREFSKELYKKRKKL

| SMILES | growth inhibition [1] | inhibition [2] | inhibition [3] [%] | growth inhibition [4] | outcome [5] | outcome [6] | outcome [7] | outcome [8] |
| --- | --- | --- | --- | --- | --- | --- | --- | --- |
| CN(C)CC(=O)N(Cc1ccc(Cl)c(Cl)c1)Cc1csc(-c2ccc(CNCc3ccccc3)cc2)n1 | 32% | 30% | 4 | 96% (active) | inactive | inactive | inactive | inactive |
| Cc1cc(N)nc2ccc(-c3cccc(CN)c3)cc12 | 59% (active) | 2% | -8 | 101% (active) | inactive | inactive | inactive | inactive |
| O=C(Nc1ccc2c(c1)CCN2C1CCN(Cc2ccc(F)cc2Cl)C1)c1ccco1 (stereo not given) | 96% (active) | 4% | 2 | 97% (active) | inactive | inactive | inactive | inactive |
| c1cncc(Oc2ccc(Nc3ccnc4cc(-c5cccc(CN6CCCCC6)c5)ccc34)cc2)c1 | 100% (active) | 33% | 4 | 101% (active) | inactive | inactive | inactive | inactive |
| COc1csc2cc(Br)ccc12 | -5% | 6% | -3 | 101% (active) | inactive | inactive | inactive | inactive |
| CCC(N)(C#Cc1ccc(-c2c(C)[nH]c(C)c(Br)c2=O)cc1)CC | 96% (active) | 0% | -1 | 97% (active) | inactive | inactive | inactive | inactive |
| CC1(C)[C@H]2CC[C@@H](CNc3nc(NCCc4cnc[nH]4)nc(Nc4ccc(Oc5ccccc5)cc4)n3)[C@@H]1C2 | 86% (active) | 2% | 3 | 99% (active) | inactive | inactive | inactive | inactive |
| CC(=NN=C(N)N)c1ccc2ccc3ccccc3c2c1 | 23% | 14% | -7 | 97% (active) | inactive | inactive | inactive | inactive |
| Nc1nccc2ccc(-c3ccc4ncccc4c3)cc12 | 100% (active) | 97% (active) | -7 | 100% (active) | inactive | inactive | inactive | inactive |
| CCCOc1ccc(C=C(CC(=O)O)c2nc3ccccc3s2)cc1OCC | 84% (active) | 7% | -1 | 89% (active) | inactive | inactive | inactive | inactive |
| CC[C@H](C)CNC(=O)c1cncc(-c2cccc(CNCCCc3ccccc3)c2)c1 | 0% | 9% | 1 | 95% (active) | inactive | inactive | inactive | inactive |
| COc1ccc2nccc(NN=Cc3cccnc3)c2c1 | 84% (active) | -1% | -6 | 100% (active) | inactive | inactive | inactive | inactive |
| CCN(CC)CCNc1ccnc2[nH]c3ccc(C)cc3c12 | 81% (active) | 9% | -3 | 102% (active) | inactive | inactive | inactive | inactive |
| CC(=O)Nc1ccc(CN2CCC(NC(=O)c3ccc(-c4cccc(C(F)(F)F)c4)s3)CC2)cc1 | 16% | 35% | -3 | 100% (active) | inactive | inactive | inactive | inactive |
| CC(Nc1ncc(-c2ccsc2)c(-c2nccs2)n1)c1ccc2c(c1)OCCO2 (stereo not given) | 66% (active) | 14% | 2 | 81% (active) | inactive | inactive | inactive | inactive |
| CC1Cc2ccccc2N1CC(=O)Nc1cc(C(F)(F)F)ccc1-n1cncn1 (stereo not given) | 97% (active) | 17% | 1 | 97% (active) | inactive | inactive | inactive | inactive |
| Cc1cc(NC(=O)c2cc(S(=O)(=O)N3CCCCC3)ccc2C)no1 | 29% | -7% | -7 | 95% (active) | inactive | inactive | inactive | inactive |
| CCN1CCN(CCCNc2c3ccccc3nc3ccccc23)CC1 | 3% | 44% | -1 | 100% (active) | inactive | inactive | inactive | inactive |
| O=[N+]([O-])c1cc2c(cc1C=NNc1nc(Nc3ccccc3)nc(Nc3ccccc3)n1)OCO2 | 46% | -8% | -2 | 98% (active) | inactive | inactive | inactive | inactive |
| N#Cc1c(N)n(CCc2ccc(F)cc2)c2nc3ccccc3nc12 | 36% | 8% | -1 | 92% (active) | inactive | inactive | inactive | inactive |

| SMILES | growth inhibition [1] | inhibition [2] | inhibition [3] [%] | growth inhibition [4] | outcome [5] | outcome [6] | outcome [7] | outcome [8] |
| --- | --- | --- | --- | --- | --- | --- | --- | --- |
| Cc1cc(C(=O)CN2C(=O)NC(C)(c3ccc4ccccc4c3)C2=O)c(C)n1Cc1ccco1 (stereo not given) | 71% (active) | 12% | 1 | 97% (active) | inactive | inactive | inactive | inactive |
| O=S(=O)(c1ccc(OCc2ccc(Cl)cc2)cc1)c1cc2c(cc1OCc1ccccc1)CCN(C1CCC1)CC2 | 13% | 17% | 6 | 89% (active) | inactive | inactive | inactive | inactive |
| CCc1cn2c3c(cc(C(=O)N[C@@H](Cc4cc(F)cc(F)c4)[C@H](O)CNC4CCOCC4)cc13)N(C)S(=O)(=O)CC2 | 98% (active) | 1% | -7 | 98% (active) | inactive | inactive | inactive | inactive |
| Cc1cccc(C(=O)NC(NC(=S)Nc2cc(Cl)ccc2Cl)C(Cl)(Cl)Cl)c1 (stereo not given) | 61% (active) | -8% | 1 | 94% (active) | inactive | inactive | inactive | inactive |
| O=C(Nc1cccc(-c2ccc(-c3nc4ccc(C(F)(F)F)cc4[nH]3)cc2)c1)c1ccoc1 | 42% | 76% (active) | -4 | 98% (active) | inactive | inactive | inactive | inactive |
| O=C(Nc1ccc(-c2nc3ccccc3[nH]2)cc1)c1cnc(Cl)c(Cl)c1 | 95% (active) | 11% | 0 | 102% (active) | inactive | inactive | inactive | inactive |
| COc1ccc(CN2CCCC(C(=O)c3ccc(C(F)(F)F)cc3)C2)c(O)c1 (stereo not given) | 88% (active) | -2% | -3 | 98% (active) | inactive | inactive | inactive | inactive |
| Cc1ccc(C(=O)Nc2cccc(CN3CCCN(Cc4ccc(O)cc4)CC3)c2)s1 | 23% | 17% | -4 | 90% (active) | inactive | inactive | inactive | inactive |
| CC(=O)Nc1ccc(C(=O)Nc2cccc(-c3csc(-c4nc5ccccc5[nH]4)c3)c2)cn1 | 97% (active) | 6% | -3 | 101% (active) | inactive | inactive | inactive | inactive |
| CC(Nc1ccnc2cc(Cl)ccc12)c1ccc(S(N)(=O)=O)cc1 (stereo not given) | 21% | 5% | 3 | 96% (active) | inactive | inactive | inactive | inactive |
| Oc1ccc(CCNc2nc(NCc3ccccc3-c3ccc(C(F)(F)F)cc3)nc(N3CCNCC3)n2)cc1 | 53% (active) | 17% | 8 | 97% (active) | inactive | inactive | inactive | inactive |
| CCC[C@@H]([C@@H](CC1CCCCC1)C(=O)N[C@H](C(=O)Nc1nccs1)[C@H](C)O)N(O)C=O | 75% (active) | -4% | -5 | 99% (active) | inactive | inactive | inactive | inactive |
| COc1ccc(C(O)CNC(C)CCc2ccccc2)cc1C(F)(F)F (stereo not given) | 100% (active) | 3% | 1 | 99% (active) | inactive | inactive | inactive | inactive |
| COc1ccc(CCNCCCCCCNCCc2ccc(-c3ccccc3)cc2)cc1OC | 35% | 100% (active) | 1 | 99% (active) | inactive | inactive | inactive | inactive |
| CCOC(=O)C1=C(C)NC(Cn2ccnc2)=C(C(=O)OCC)C1c1ccc(C(C)(C)C)cc1 (stereo not given) | 33% | 8% | -10 | 100% (active) | inactive | inactive | inactive | inactive |
| Cc1cc(C)c(NC(=O)NC2CCN(CCCCCNC(=O)/C=C/c3ccc(Cl)c(Cl)c3)CC2)c(C)c1 | 17% | 30% | 2 | 103% (active) | inactive | inactive | inactive | inactive |
| O=C(Nc1ccc(OC(F)(F)F)cc1)NC1CCN(c2ccnc3ccccc23)C1 (stereo not given) | 89% (active) | 25% | 1 | 101% (active) | inactive | inactive | inactive | inactive |
| Fc1ccc2nc(-c3cccc(-c4ccc(CNCC5CCCO5)cc4)c3)[nH]c2c1 (stereo not given) | 98% (active) | 36% | 0 | 101% (active) | inactive | inactive | inactive | inactive |
| Cc1nnsc1C(=O)Nc1ccc(-c2ccc(-c3nc4ccccc4[nH]3)s2)cc1 | 38% | 49% | 4 | 92% (active) | inactive | inactive | inactive | inactive |
| CCCNCc1ccc(-c2ccc(CN(CCOC)C(=O)c3cnc(C)cn3)cc2)nc1 | 14% | -3% | -4 | 81% (active) | inactive | inactive | inactive | inactive |
